Laboratory results reported in PubChem BioAssay AID1159580 (chemical genetic matrix, 2015).
Among all 5,500 compounds or so, about 2,000 (36%) were called active. About 18% were inconclusive and are not listed. Cut-off read from the data, not from the text of the source: active = normalized growth mostly below about 0.91 (no sharp cut-off); inconclusive = no clear call, values can overlap the other calls; inactive = mostly above about 0.92. The list shows a part of the results.

Experiment: chemical genetic growth profiling, strain panel (AID 1159580);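 note: tested at 20 µM; growth read once vehicle control cultures reached saturation at 30 °C; 1 = growth at the plate median or of vehicle wells; lower values mean less growth of the strain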
Details: growth OD

Measured: normalized growth

NC1C[C@H]1c1ccccc1 (some centres not stated)
inactive: S. cerevisiae deletion strains, locus YJR075W, strain HOC1, active compounds read low 0.998 | S. cerevisiae deletion strains, locus YKL009W, strain mrt4, active compounds read low 0.989 | S. cerevisiae deletion strains, locus YKL068W, active compounds read low 0.992 | S. cerevisiae deletion strains, locus YKL085W, strain MDH1 (second series), active compounds read low 0.987 | S. cerevisiae deletion strains, locus YKL085W, strain MDH1, active compounds read low 0.987 | S. cerevisiae deletion strains, locus YKL160W, strain elf1, active compounds read low 0.964 | S. cerevisiae deletion strains, locus YKL190W, strain CNB1, active compounds read low 1.01 | S. cerevisiae deletion strains, locus YKR001C, strain vps1, active compounds read low 0.98 | S. cerevisiae deletion strains, locus YKR026C, strain gcn3, active compounds read low 0.984 | S. cerevisiae deletion strains, locus YKR091W, strain srl3, active compounds read low 0.979 | S. cerevisiae deletion strains, locus YLL001W, strain dnm1, active compounds read low 0.977 | S. cerevisiae deletion strains, locus YLL026W, active compounds read low 0.996 | S. cerevisiae deletion strains, locus YLL041C, strain sdh2, active compounds read low 1 | S. cerevisiae deletion strains, locus YLR027C, strain aat2, active compounds read low 0.987 | S. cerevisiae deletion strains, locus YLR039C, strain RIC1, active compounds read low 1.01 | S. cerevisiae deletion strains, locus YLR058C, strain SHM2, active compounds read low 1.01 | S. cerevisiae deletion strains, locus YLR102C, strain apc9, active compounds read low 0.985 | S. cerevisiae deletion strains, locus YLR113W, strain HOG1, active compounds read low 0.981 | S. cerevisiae deletion strains, locus YLR221C, strain rsa3, active compounds read low 1.01 | S. cerevisiae deletion strains, locus YLR258W, strain gsy2, active compounds read low 0.981 | S. cerevisiae deletion strains, locus YLR262C, strain YPT6 (second series), active compounds read low 0.974 | S. cerevisiae deletion strains, locus YLR262C, strain YPT6, active compounds read low 1.03 | S. cerevisiae deletion strains, locus YLR268W, strain sec22, active compounds read low 0.963 | S. cerevisiae deletion strains, locus YLR320W, strain mms22, active compounds read low 1.02 | S. cerevisiae deletion strains, locus YLR330W, strain CHS5, active compounds read low 1.01 | S. cerevisiae deletion strains, locus YLR342W, strain FKS1 (second series), active compounds read low 0.987 | S. cerevisiae deletion strains, locus YLR342W, strain FKS1, active compounds read low 0.973 | S. cerevisiae deletion strains, locus YLR357W, strain rsc2, active compounds read low 0.939 | S. cerevisiae deletion strains, locus YLR370C, strain arc18, active compounds read low 0.989 | S. cerevisiae deletion strains, locus YLR371W, strain rom2, active compounds read low 0.972 | S. cerevisiae deletion strains, locus YLR384C, strain iki3, active compounds read low 0.989 | S. cerevisiae deletion strains, locus YLR418C, strain cdc73, active compounds read low 0.962 | S. cerevisiae deletion strains, locus YML016C, strain PPZ1, active compounds read low 1.01 | S. cerevisiae deletion strains, locus YML032C, strain rad52, active compounds read low 0.985 | S. cerevisiae deletion strains, locus YML120C, strain ndi1, active compounds read low 1.01 | S. cerevisiae deletion strains, locus YML124C, strain tub3, active compounds read low 0.987 | S. cerevisiae deletion strains, locus YMR058W, strain fet3, active compounds read low 1 | S. cerevisiae deletion strains, locus YMR078C, strain ctf18, active compounds read low 0.981 | S. cerevisiae deletion strains, locus YMR125W, strain sto1, active compounds read low 0.939 | S. cerevisiae deletion strains, locus YMR129W, active compounds read low 0.998 | S. cerevisiae deletion strains, locus YMR205C, strain PFK2, active compounds read low 1.02 | S. cerevisiae deletion strains, locus YMR223W, strain ubp8, active compounds read low 0.98 | S. cerevisiae deletion strains, locus YMR231W, strain pep5, active compounds read low 0.975 | S. cerevisiae deletion strains, locus YMR263W, strain SAP30, active compounds read low 1 | S. cerevisiae deletion strains, locus YMR307W, strain GAS1, active compounds read low 0.945 | S. cerevisiae deletion strains, locus YNL067W, strain RPL9B, active compounds read low 1.01 | S. cerevisiae deletion strains, locus YNL071W, strain lat1, active compounds read low 0.984 | S. cerevisiae deletion strains, locus YNL128W, strain TEP1, active compounds read low 1.02 | S. cerevisiae deletion strains, locus YNL153C, strain GIM3, active compounds read low 0.989 | S. cerevisiae deletion strains, locus YNL183C, strain NPR1, active compounds read low 0.933 | S. cerevisiae deletion strains, locus YNL209W, strain ssb2, active compounds read low 0.977 | S. cerevisiae deletion strains, locus YNL233W, strain BNI4, active compounds read low 0.993 | S. cerevisiae deletion strains, locus YNL248C, strain rpa49, active compounds read low 0.929 | S. cerevisiae deletion strains, locus YNL250W, strain rad50, active compounds read low 0.973 | S. cerevisiae deletion strains, locus YNL271C, strain bni1, active compounds read low 0.987 | S. cerevisiae deletion strains, locus YNL298W, strain CLA4, active compounds read low 0.987 | S. cerevisiae deletion strains, locus YNL307C, strain MCK1, active compounds read low 0.988 | S. cerevisiae deletion strains, locus YNL322C, strain KRE1 (second series), active compounds read low 0.98 | S. cerevisiae deletion strains, locus YNL322C, strain KRE1, active compounds read low 1.01 | S. cerevisiae deletion strains, locus YNR049C, strain mso1, active compounds read low 0.989 | S. cerevisiae deletion strains, locus YNR052C, strain pop2, active compounds read low 0.995 | S. cerevisiae deletion strains, locus YOL006C, strain TOP1, active compounds read low 1.05 | S. cerevisiae deletion strains, locus YOL012C, strain htz1 0.845 | S. cerevisiae deletion strains, locus YOL147C, strain pex11, active compounds read low 0.983 | S. cerevisiae deletion strains, locus YOR001W, strain rrp6, active compounds read low 1.02 | S. cerevisiae deletion strains, locus YOR061W, strain CKA2, active compounds read low 1.01 | S. cerevisiae deletion strains, locus YOR069W, strain VPS5, active compounds read low 1.01 | S. cerevisiae deletion strains, locus YOR070C, strain gyp1, active compounds read low 0.992 | S. cerevisiae deletion strains, locus YOR080W, strain dia2, active compounds read low 0.993 | S. cerevisiae deletion strains, locus YOR083W, strain WHI5, active compounds read low 0.934 | S. cerevisiae deletion strains, locus YOR106W, strain vam3, active compounds read low 0.99 | S. cerevisiae deletion strains, locus YOR136W, strain idh2, active compounds read low 0.982 | S. cerevisiae deletion strains, locus YOR144C, strain elg1, active compounds read low 0.988 | S. cerevisiae deletion strains, locus YOR184W, strain ser1, active compounds read low 0.994 | S. cerevisiae deletion strains, locus YOR231W, strain MKK1, active compounds read low 0.986 | S. cerevisiae deletion strains, locus YOR265W, strain rbl2, active compounds read low 0.99 | S. cerevisiae deletion strains, locus YOR270C, strain vph1, active compounds read low 0.997 | S. cerevisiae deletion strains, locus YOR290C, strain snf2, active compounds read low 0.964 | S. cerevisiae deletion strains, locus YOR316C, strain cot1, active compounds read low 0.988 | S. cerevisiae deletion strains, locus YPL051W, strain arl3, active compounds read low 0.983 | S. cerevisiae deletion strains, locus YPL055C, strain LGE1, active compounds read low 1 | S. cerevisiae deletion strains, locus YPL078C, strain atp4, active compounds read low 0.975 | S. cerevisiae deletion strains, locus YPL106C, strain sse1, active compounds read low 0.961 | S. cerevisiae deletion strains, locus YPL240C, strain hsp82, active compounds read low 1.02 | S. cerevisiae deletion strains, locus YPL241C, strain CIN2, active compounds read low 1 | S. cerevisiae deletion strains, locus YPL256C, strain CLN2, active compounds read low 0.956 | S. cerevisiae deletion strains, locus YPR119W, strain clb2, active compounds read low 0.991 | S. cerevisiae deletion strains, locus YPR141C, strain kar3, active compounds read low 0.981 | S. cerevisiae deletion strains, locus YPR163C, strain tif3, active compounds read low 0.983 | S. cerevisiae deletion strains, locus YPR167C, strain met16, active compounds read low 0.984 | S. cerevisiae deletion strains, strain wtn01, active compounds read low 0.964 | S. cerevisiae strains, strain wild type, active compounds read low 1.01
